# System: LYN
# Conditions: Compound Concentration (nM):1000
# 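Further: KINOMEscan scanMAX binding as percent activity remaining versus control; lower means stronger binding.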
row,Structure (SMILES),Percent Control [%]
1,Cl.O=S1CCN(Cc2ccc(-c3ccc4ncnc(Nc5ccc(OCc6ccccc6)c(F)c5)c4c3)o2)CC1 [GW576924A],100
2,COc1ccc2[nH]c3c4[nH]c5ccc(OC)cc5c4c4c(c3c2c1)C(=O)NC4=O [GW296115X],69
3,COc1cc2ncnc(Nc3ccc4c(cnn4Cc4ccccc4)c3)c2cc1OC.Cl [GW282449A],46
4,COc1cc(C=NNc2ncnc3c2cnn3-c2ccccc2)ccc1O [GW513184X],74
5,COc1ccccc1-c1cc(/C=C2\C(=O)Nc3ncc(Br)cc32)cc(Br)c1O [GW442130X],100
6,CN1CCN(C(=O)c2ccc(NC(=O)Nc3ccc(N(C)c4ccnc(Nc5ccc(CS(C)(=O)=O)cc5)n4)cc3)cc2)CC1.Cl [GW830263A],71
7,O=C1Nc2ccc(C(=O)c3ccco3)cc2C1=Cc1cc(Cl)c(O)c(Cl)c1 [GW406108X],86
8,COc1cc(/C=N/Nc2ncnc3[nH]ncc23)ccc1O [GW578748X],86
9,Cc1cc(O)cc(C)c1/C=C/c1cncc(C(N)=O)c1 [GW435821X],38
10,CCS(=O)(=O)c1ccc(OC)c(Nc2ncc(-c3cccc(F)c3)o2)c1 [GW621970X],36
11,Cl.O=C(Nc1ccc(Oc2ccc3[nH]c(NC(=O)c4ccco4)nc3c2)cc1)Nc1cc(C(F)(F)F)ccc1F [GW683134A],29
12,Nc1ncnc2occ(-c3ccc(NC(=O)Nc4cc(C(F)(F)F)ccc4F)cc3)c12 [GW770249X],29
13,O=C(Nc1n[nH]c2nc(-c3ccc(O)cc3)c(Br)cc12)C1CC1 [SB-725317],100
14,CC1=C(C(=O)Nc2ccc3[nH]ncc3c2)C(c2ccc(Cl)c(Cl)c2)CC(=O)N1 (stereo not shown) [GSK299115A],100
15,NS(=O)(=O)c1ccc(N/N=C2\C(=O)Nc3ccc(Cl)cc32)cc1 [GW280670X],90
16,CC1=C(C(=O)Nc2ccc3[nH]ncc3c2)C(c2ccc3ccccc3c2)CC(=O)N1 (stereo not shown) [GSK270822A],66
17,COc1cccc(-c2c[nH]c3c(N/N=C/c4ccncc4)ncnc23)c1 [GW814408X],50
18,NS(=O)(=O)c1ccc(N/N=C2\C(=O)Nc3ccc(C(=O)NCCc4c[nH]cn4)cc32)cc1 [GW300660X],100
19,CN(C)CCNC(=O)Nc1ccc(N(C)c2ccnc(Nc3ccc(CS(C)(=O)=O)cc3)n2)cc1.Cl [GW830900A],100
20,COc1ccc2cc(-c3c(-c4ccncc4)nc(-c4ccc(S(C)(=O)=O)cc4C)n3C)ccc2c1 [SB-633825],66

row,Structure (SMILES),Percent Control [%]
1,NS(=O)(=O)c1ccc(N/N=C2\C(=O)Nc3ccc(-c4cnco4)cc32)cc1 [GW276655],100
2,CN(C)c1cc2c(Nc3ccc4c(cnn4Cc4ccccc4)c3)ncnc2cn1 [GW282974X],89
3,COc1ccc2c(-c3ccnc(Nc4cccc(OC(F)(F)F)c4)n3)cnn2n1 [GW810372X],100
4,Cl.O=C(O[C@H]1CN[C@H](C#Cc2cc3ncnc(Nc4ccc5c(cnn5Cc5ccccc5)c4)c3s2)C1)N1CCOCC1 [GSK200398A],76
5,CCS(=O)(=O)c1ccc(OC)c(Nc2ncc(-c3cccc(OC)c3)o2)c1 [GW580509X],53
6,CCc1ccc(Oc2nccc(-c3c(-c4ccc(F)cc4)ncn3C3CCNCC3)n2)cc1 [SB-242719],100
7,NS(=O)(=O)c1ccc(N/N=C2\C(=O)Nc3ccc(C(=O)NCc4ccncc4)cc32)cc1 [GW300657X],81
8,COc1ccc(COc2ccc(Cc3cnc(N)nc3N)cc2OC)cc1 [GW632580X],100
9,NS(=O)(=O)c1ccc(Nc2ncc(-c3ccccc3)o2)cc1 [GW572399X],100
10,COC(=O)Nc1nc2ccc(Oc3ccc(NC(=O)Nc4cc(C(F)(F)F)ccc4F)cc3)cc2s1.Cl [GW693917A],19
11,COc1cc(C)c(N(C)C(=O)CN(C)C)cc1Nc1nc(Nc2cccc(F)c2C(N)=O)c2cc[nH]c2n1 [GSK2219385],100
12,COc1cc(N2CCN(C(C)C)CC2)ccc1Nc1nc(Nc2ccc(F)cc2C(=O)NC[C@@H](O)CO)c2cc[nH]c2n1 [GSK1392956A],92
13,CC(C)COC(=O)c1ccc2c(c1)/C(=C/Nc1ccc(S(N)(=O)=O)cc1)C(=O)N2 [GW416981X],100
14,Cl.c1ccc(Cc2nc3ccc(Nc4ncnc5ccccc45)cc3[nH]2)cc1 [GR269666A],93
15,CCn1c(-c2nonc2N)nc2c(C#CC(C)(C)O)nc(OCCNC)cc21.Cl [GSK949675],100
16,COc1cc2ncn(-c3cc(O[C@H](C)c4ccccc4Cl)c(C(N)=O)s3)c2cc1OC [GSK237701A],81
17,COc1cccc(-n2ncc3c(N/N=C/c4ccncc4)ncnc32)c1 [GW784752X],58
18,C[C@@H](Oc1cc(-n2cnc3ccc(OC4CCN(C)CC4)cc32)sc1C(N)=O)c1ccccc1Cl [GSK579289A],93
19,Cl.O=C(Nc1ccc(Oc2ccc3[nH]c(NC(=O)c4ccccc4)nc3c2)cc1)Nc1cc(C(F)(F)F)ccc1F [GW709042A],72
20,C/C(Nc1ccc(S(N)(=O)=O)cc1)=C1/C(=O)Nc2ccccc21 [GW335962X],87

# Reference: PMC7826789 (International Journal of Molecular Sciences, 2021)
